Data reported in ChEMBL document CHEMBL1961873, “Compounds: GSK PKIS; Assays: Nanosyn kinase panel” (2012).

How the values were obtained:
[1] = target: Casein kinase I isoform gamma-2 (Homo sapiens) (UniProt P78368); details: at 1 µM
[2] = target: Casein kinase I isoform gamma-3 (Homo sapiens) (UniProt Q9Y6M4); details: at 0.1 µM
[3] = target: Casein kinase I isoform gamma-3 (Homo sapiens) (UniProt Q9Y6M4); details: at 1 µM
[4] = target: Cyclin-dependent kinase 1 (Homo sapiens) (UniProt P06493); details: at 0.1 µM
[5] = target: Cyclin-dependent kinase 1 (Homo sapiens) (UniProt P06493); details: at 1 µM
[6] = target: Cyclin-dependent kinase 2 (Homo sapiens) (UniProt P24941); details: at 0.1 µM
[7] = target: Cyclin-dependent kinase 2 (Homo sapiens) (UniProt P24941); details: at 1 µM
[8] = target: Cyclin-dependent kinase 2 (Homo sapiens) (UniProt P24941); details: at 0.1 µM; remark: listed apart in the source
[9] = target: Cyclin-dependent kinase 2 (Homo sapiens) (UniProt P24941); details: at 1 µM; remark: listed apart in the source
[10] = target: T1, CDK3/Cyclin E (Homo sapiens) (UniProt P24864+Q00526); details: at 0.1 µM
[11] = target: T1, CDK3/Cyclin E (Homo sapiens); details: at 1 µM
[12] = target: Cyclin-dependent kinase 4 (Homo sapiens) (UniProt P11802); details: at 0.1 µM
[13] = target: Cyclin-dependent kinase 4 (Homo sapiens) (UniProt P11802); details: at 1 µM
[14] = target: Cyclin-dependent kinase 5 (Homo sapiens) (UniProt Q00535); details: at 0.1 µM
[15] = target: Cyclin-dependent kinase 5 (Homo sapiens) (UniProt Q00535); details: at 1 µM
[16] = target: Cyclin-dependent kinase 6 (Homo sapiens) (UniProt Q00534); details: at 0.1 µM
[17] = target: Cyclin-dependent kinase 6 (Homo sapiens) (UniProt Q00534); details: at 1 µM
[18] = target: Dual specificity protein kinase CLK2 (Homo sapiens) (UniProt P49760); details: at 0.1 µM
[19] = target: Dual specificity protein kinase CLK2 (Homo sapiens) (UniProt P49760); details: at 1 µM
[20] = target: Dual specificity protein kinase CLK3 (Homo sapiens) (UniProt P49761); details: at 0.1 µM
Chain of Dual specificity protein kinase CLK3 (Homo sapiens) (P49761 whole entry, looked up): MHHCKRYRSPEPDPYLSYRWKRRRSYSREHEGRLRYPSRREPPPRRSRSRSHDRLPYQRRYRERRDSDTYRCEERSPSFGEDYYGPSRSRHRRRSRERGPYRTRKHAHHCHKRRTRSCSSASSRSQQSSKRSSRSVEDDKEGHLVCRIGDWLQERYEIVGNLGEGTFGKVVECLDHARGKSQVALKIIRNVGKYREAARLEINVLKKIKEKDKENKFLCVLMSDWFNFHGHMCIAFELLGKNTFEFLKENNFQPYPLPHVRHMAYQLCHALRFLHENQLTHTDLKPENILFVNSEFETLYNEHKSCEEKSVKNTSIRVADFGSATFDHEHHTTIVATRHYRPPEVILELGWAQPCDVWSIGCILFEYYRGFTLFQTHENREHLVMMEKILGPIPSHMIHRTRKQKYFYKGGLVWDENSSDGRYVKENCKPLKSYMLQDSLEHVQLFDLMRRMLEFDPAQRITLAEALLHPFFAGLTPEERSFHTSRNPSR

T1 sequence (P24864 whole entry, looked up): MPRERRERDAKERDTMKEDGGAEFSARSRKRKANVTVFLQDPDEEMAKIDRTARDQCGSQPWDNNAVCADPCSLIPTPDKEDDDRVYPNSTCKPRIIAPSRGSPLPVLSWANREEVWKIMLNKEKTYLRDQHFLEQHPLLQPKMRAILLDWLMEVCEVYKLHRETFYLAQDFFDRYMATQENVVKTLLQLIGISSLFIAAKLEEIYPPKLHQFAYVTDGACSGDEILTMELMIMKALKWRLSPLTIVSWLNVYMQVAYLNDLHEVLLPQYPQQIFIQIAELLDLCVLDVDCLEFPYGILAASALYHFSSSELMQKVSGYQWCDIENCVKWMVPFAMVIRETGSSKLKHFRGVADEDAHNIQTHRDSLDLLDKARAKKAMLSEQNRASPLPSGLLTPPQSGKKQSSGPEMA
T1 sequence (Q00526 whole entry, looked up): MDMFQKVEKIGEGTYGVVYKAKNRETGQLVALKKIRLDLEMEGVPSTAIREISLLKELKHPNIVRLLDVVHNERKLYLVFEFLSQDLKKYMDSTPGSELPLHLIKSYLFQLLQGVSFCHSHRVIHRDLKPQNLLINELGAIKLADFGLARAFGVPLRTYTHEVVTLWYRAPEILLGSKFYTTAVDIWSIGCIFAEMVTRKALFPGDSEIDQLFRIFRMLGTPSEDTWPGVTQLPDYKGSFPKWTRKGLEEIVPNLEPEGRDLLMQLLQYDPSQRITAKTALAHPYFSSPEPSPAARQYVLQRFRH
Chain of Casein kinase I isoform gamma-3 (Homo sapiens) (Q9Y6M4 whole entry, looked up, canonical isoform): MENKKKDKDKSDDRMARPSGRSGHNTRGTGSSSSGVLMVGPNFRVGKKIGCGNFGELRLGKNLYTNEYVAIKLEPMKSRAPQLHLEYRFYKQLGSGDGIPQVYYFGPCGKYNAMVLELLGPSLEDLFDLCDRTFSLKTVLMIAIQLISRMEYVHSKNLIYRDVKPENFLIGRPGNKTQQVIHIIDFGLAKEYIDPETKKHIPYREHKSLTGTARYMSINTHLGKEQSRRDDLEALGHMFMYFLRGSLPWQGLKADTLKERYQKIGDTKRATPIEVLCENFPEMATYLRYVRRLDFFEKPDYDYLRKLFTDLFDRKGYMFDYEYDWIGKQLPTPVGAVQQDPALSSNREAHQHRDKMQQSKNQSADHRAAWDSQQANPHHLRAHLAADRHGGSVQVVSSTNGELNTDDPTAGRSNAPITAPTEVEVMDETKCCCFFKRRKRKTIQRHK
Chain of Cyclin-dependent kinase 4 (Homo sapiens) (P11802 whole entry): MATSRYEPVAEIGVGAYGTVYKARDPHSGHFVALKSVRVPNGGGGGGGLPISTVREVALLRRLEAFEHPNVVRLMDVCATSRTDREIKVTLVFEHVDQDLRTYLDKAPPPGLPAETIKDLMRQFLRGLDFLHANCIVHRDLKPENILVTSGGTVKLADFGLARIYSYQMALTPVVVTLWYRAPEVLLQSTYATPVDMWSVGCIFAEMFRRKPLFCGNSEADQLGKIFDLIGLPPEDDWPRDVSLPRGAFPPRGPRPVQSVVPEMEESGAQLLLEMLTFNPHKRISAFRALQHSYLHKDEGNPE
Chain of Cyclin-dependent kinase 1 (Homo sapiens) (P06493 whole entry, looked up): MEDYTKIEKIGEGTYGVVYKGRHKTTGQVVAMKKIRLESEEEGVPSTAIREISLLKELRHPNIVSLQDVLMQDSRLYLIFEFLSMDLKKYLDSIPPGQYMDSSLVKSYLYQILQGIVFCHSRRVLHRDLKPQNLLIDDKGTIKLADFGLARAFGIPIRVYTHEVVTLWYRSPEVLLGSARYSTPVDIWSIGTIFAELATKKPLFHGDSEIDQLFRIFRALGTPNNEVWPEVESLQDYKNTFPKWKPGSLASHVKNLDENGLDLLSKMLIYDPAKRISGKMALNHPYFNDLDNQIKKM
Chain of Dual specificity protein kinase CLK2 (Homo sapiens) (P49760 whole entry, looked up): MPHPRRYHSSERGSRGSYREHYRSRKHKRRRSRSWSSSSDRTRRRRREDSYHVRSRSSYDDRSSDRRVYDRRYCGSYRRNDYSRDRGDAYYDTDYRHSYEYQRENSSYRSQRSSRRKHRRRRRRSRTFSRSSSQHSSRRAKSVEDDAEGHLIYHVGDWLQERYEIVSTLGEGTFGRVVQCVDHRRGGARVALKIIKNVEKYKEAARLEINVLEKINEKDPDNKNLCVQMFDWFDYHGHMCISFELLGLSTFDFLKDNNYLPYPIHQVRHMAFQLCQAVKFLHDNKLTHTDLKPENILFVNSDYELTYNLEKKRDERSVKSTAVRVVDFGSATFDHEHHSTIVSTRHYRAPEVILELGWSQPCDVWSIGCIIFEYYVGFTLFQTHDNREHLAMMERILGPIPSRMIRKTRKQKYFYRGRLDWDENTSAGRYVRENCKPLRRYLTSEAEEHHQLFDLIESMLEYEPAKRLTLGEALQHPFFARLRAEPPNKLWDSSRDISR
Chain of Casein kinase I isoform gamma-2 (Homo sapiens) (P78368 whole entry, looked up, canonical isoform): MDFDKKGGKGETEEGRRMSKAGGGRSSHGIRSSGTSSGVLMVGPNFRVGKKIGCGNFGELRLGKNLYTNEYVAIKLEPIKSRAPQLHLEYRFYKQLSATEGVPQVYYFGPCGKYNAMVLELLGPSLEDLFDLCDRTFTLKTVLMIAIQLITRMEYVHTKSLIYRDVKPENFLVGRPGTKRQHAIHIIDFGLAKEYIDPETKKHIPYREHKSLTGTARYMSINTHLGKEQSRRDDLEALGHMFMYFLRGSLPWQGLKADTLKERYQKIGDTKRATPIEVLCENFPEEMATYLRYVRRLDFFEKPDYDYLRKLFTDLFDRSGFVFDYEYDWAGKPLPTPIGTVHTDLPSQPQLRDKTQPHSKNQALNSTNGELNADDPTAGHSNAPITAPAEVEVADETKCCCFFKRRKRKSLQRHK
Chain of Cyclin-dependent kinase 5 (Homo sapiens) (Q00535 whole entry, looked up): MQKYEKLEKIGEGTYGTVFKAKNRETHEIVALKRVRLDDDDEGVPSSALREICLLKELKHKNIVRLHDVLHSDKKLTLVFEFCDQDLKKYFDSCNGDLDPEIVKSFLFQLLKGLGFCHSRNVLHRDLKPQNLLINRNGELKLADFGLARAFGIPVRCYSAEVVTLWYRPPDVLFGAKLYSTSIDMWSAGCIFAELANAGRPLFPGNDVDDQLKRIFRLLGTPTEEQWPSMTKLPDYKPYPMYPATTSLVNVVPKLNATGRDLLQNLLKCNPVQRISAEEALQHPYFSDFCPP
Chain of Cyclin-dependent kinase 6 (Homo sapiens) (Q00534 whole entry): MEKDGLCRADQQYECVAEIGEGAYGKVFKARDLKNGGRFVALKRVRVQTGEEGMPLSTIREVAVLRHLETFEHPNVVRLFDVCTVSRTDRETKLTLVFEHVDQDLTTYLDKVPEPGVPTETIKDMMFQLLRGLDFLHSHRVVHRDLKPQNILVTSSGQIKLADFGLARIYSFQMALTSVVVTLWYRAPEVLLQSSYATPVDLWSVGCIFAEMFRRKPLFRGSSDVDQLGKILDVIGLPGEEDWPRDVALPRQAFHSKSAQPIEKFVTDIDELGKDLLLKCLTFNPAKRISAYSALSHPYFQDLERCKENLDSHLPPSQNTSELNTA

| SMILES | inhibition [1] | inhibition [2] | inhibition [3] | inhibition [4] | inhibition [5] | inhibition [6] | inhibition [7] | inhibition [8] | inhibition [9] | inhibition [10] | inhibition [11] | inhibition [12] | inhibition [13] | inhibition [14] | inhibition [15] | inhibition [16] | inhibition [17] | inhibition [18] | inhibition [19] | inhibition [20] |
| --- | --- | --- | --- | --- | --- | --- | --- | --- | --- | --- | --- | --- | --- | --- | --- | --- | --- | --- | --- | --- |
| COc1cccc(-n2ncc3c(N/N=C/c4ccc(S(C)(=O)=O)cc4)ncnc32)c1 | -0.73% | -4.22% | -2.43% | 26.2% | 64% | 32.1% | 68% | 7.18% | 41.6% | 4.38% | 20.8% | 0.01% | 20.4% | 21% | 59.2% | 0.78% | 25.6% | 8.7% | 18.4% | -0.53% |
| COc1cc(/C=N/Nc2ncnc3c2cnn3C(C)C)ccc1O | 0.8% | 1.47% | 2.79% | 11.8% | 47.9% | 7.48% | 46.5% | 6.02% | 32.4% | 6.53% | 27.6% | 3.37% | 18.7% | 10.4% | 46.2% | -4.82% | 9.96% | 3.4% | 23.2% | 5.21% |
| CCS(=O)(=O)c1ccc(OC)c(Nc2ncc(-c3cccc(OC)c3)o2)c1 | 3.73% | 3.1% | 5.62% | -0.89% | 2.51% | 1.38% | 5.48% | 2.62% | 7.35% | 0.48% | 3.18% | 1.8% | 3.35% | 0.02% | 1.71% | 3.87% | 5.07% | 34.8% | 86% | 2.36% |
| Cc1nc(-c2ccccc2)n2nc(NCCCN3CCOCC3)ncc12 | 2.19% | 1.6% | 1.78% | 1.76% | 2.4% | 2.24% | 2.48% | 2.24% | 4.68% | -1.66% | 0.9% | 4.19% | 15.2% | 0.75% | 2.62% | 13.8% | 52.7% | 3.46% | 10.1% | 0.04% |
| COc1cc2ncn(-c3cc(OCc4ccccc4S(C)(=O)=O)c(C#N)s3)c2cc1OC | 3.78% | 2.68% | 2.61% | 1.59% | 6.07% | 2.46% | 5.28% | 4.39% | 5.94% | 0.41% | 2.11% | 3.64% | 3.7% | 1.86% | 3.42% | 6.66% | 3.82% | 0.22% | 10.8% | 2.39% |
| C[C@@H](Oc1cc(-n2cnc3ccc(OCC4CCN(C)CC4)cc32)sc1C(N)=O)c1ccccc1C(F)(F)F | -3.37% | -1.08% | -3.59% | 2.12% | 3.02% | -0.78% | 2.52% | -0.93% | 0.83% | -1.54% | 0.6% | -1.73% | 1% | 0.01% | 3.08% | -3.79% | -1.66% | 1.74% | 9.73% | -0.19% |
| Cc1ccc(Nc2ccnc(Nc3cccc(C(N)=O)c3)n2)cc1O | 0.87% | -2.96% | 0.07% | -3.61% | 1.29% | -0.93% | 16.1% | -0.2% | 7.62% | 1.92% | 4.71% | -2.5% | 1.32% | -3.13% | 1.46% | -1.97% | -0.13% | 1.32% | 6.94% | -0.76% |
| ON=C1CCc2cc(-c3nc(C4CCNCC4)[nH]c3-c3ccncc3)ccc21 | 1.04% | 1.01% | 0.07% | 0.23% | 2.04% | 0.63% | -0.53% | 1.2% | 2.51% | 2.27% | 0.13% | 0.69% | 2.19% | 0.57% | 1.42% | -5.1% | -0.84% | 2.05% | -0.07% | -0.6% |
| Cc1cc(-c2ccccn2)cc(C)c1/C=C/c1cncc(-c2nn[nH]n2)c1 | 6.46% | 2.01% | 4.69% | 3.71% | 5.82% | 2.14% | 2.77% | 3.02% | 7.32% | -2.85% | -2.71% | 6.05% | 8.73% | 3.27% | 5.72% | 1.94% | 5.55% | 0.95% | 1.77% | 0.5% |
| Oc1cccc(-c2nc(-c3ccccc3)[nH]c2-c2ccncc2)c1 | 2.78% | 2.62% | 2.68% | 0.66% | 2.64% | 1.15% | -1.31% | 5.08% | 6.33% | 4.62% | -2% | 2.45% | 5.74% | 0.71% | 3.06% | -1.44% | 6.21% | 1.81% | 4.52% | 1.66% |
| NC(=O)c1cccc(Nc2nccc(Nc3cccc(F)c3)n2)c1 | 1.73% | 0.99% | 0.09% | 1.24% | 3.33% | 2.07% | 4.6% | 0.92% | 5.16% | 0.62% | 3.01% | 0.31% | 2.2% | 0.58% | 3.99% | -1.89% | 0.33% | 0.31% | 5.73% | -0.43% |
| NC(=O)c1sc(-n2cnc3ccccc32)cc1OCc1ccccc1Br | 5.04% | 2.52% | 3.56% | 4.32% | 6.19% | 7.43% | 5.68% | 4.88% | 8.08% | -2.25% | 0.26% | 6.61% | 8.04% | 3.59% | 8.58% | -3.6% | -1.95% | 1.89% | 5.2% | 0.83% |
| CCOc1nccc2c1nc(-c1nonc1N)n2CC | 1.13% | 1.1% | 0.56% | 0.5% | 2.69% | 0.81% | 2.63% | 2.66% | 5.12% | 2.48% | -0.38% | 0.99% | 1.83% | 0.91% | 1.13% | -2.27% | 1.84% | 1.77% | 1.91% | 1.37% |
| Cc1ccc2c(-c3ccnc(Nc4cccc(C(F)(F)F)c4)n3)c(-c3ccccc3)nn2n1 | 12% | 4.25% | 24.8% | 3.78% | 3.79% | 4.09% | 3.14% | 2.95% | 7.4% | -1.21% | -1.25% | 4.12% | 7.65% | 2.11% | 4.09% | -1.73% | 1.79% | -0.15% | 2.76% | 0.65% |
